From PubChem BioAssay (NCATS)
“And” between values parts separate entries of the source, which are not always exact repeats. Equal entries are not always repeated. Records with an inconclusive call do not appear. A call without a number means that no potency is given here. A structure can be active in one record and inactive in another. Unmarked numbers belong to inactive results. The source made the active and inactive calls. The call rests on the fitted dose curve; in most records, active means well fitted inhibition curve with a large enough effect; inconclusive means small, poorly fitted or top-dose-only effect; inactive means flat fitted curve, though single readings scatter.

Legend:
CRL-7250 = normal cell line; assay: Cytotoxic Profiling of Annotated Libraries Using Quantitative High-Throughput Screening (AID 1296008); details: Five cell lines viability, CellTiter-Glo ATP luminescence, 48-72 h; max response: active compounds read low; further: potency means the concentration at half of the fitted maximal effect
In short: (§1)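 Compounds were pin-transferred onto cells and incubated 48 or 72 hr at 37 degree Celsius, 95% humidity. CellTiter-Glo was added, plates sat 10 min at room temperature, then ATP-coupled luminescence was imaged as the viability read-out.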

HEK293 = assay: as above; details: Five cell lines viability, CellTiter-Glo ATP luminescence, 48-72 h; max response: active compounds read low
In short: as §1

HaCat [1] = assay: as above; details: Five cell lines viability, CellTiter-Glo ATP luminescence, 48-72 h; max response: active compounds read low
In short: as §1

KB-3-1 = assay: as above; details: Five cell lines viability, CellTiter-Glo ATP luminescence, 48-72 h; max response: active compounds read low
In short: as §1

NIH3T3 = assay: as above; details: Five cell lines viability, CellTiter-Glo ATP luminescence, 48-72 h; max response: active compounds read low
In short: as §1

HACAT [2] = assay: qHTS assay to identify novel small-molecules to repurpose for Merkel cell carcinoma treatment (AID 1296009); details: MCC and control cell lines, CellTiter-Glo viability, 72 h; at 44.8 µM (top of the series) unless noted
In short: (§2)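 Luminescence from CellTiter-Glo, read 10 min after addition at room temperature, reported viability following a 72 hr, 37 degree celsius treatment with NPC or MIPE compounds in titration; values normalized to plate controls.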

JCK = assay: qHTS profiling for inhibitors of Plasmodium falciparum proliferation (AID 504749); further: potency means the concentration at half of the fitted maximal effect; details: P. falciparum in erythrocytes, SYBR Green DNA, 72 h; series mostly up to 28.7 µM
In short: (§3)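 Fluorescence of SYBR Green-bound parasite DNA, read at 485/535 nm, served as the growth measure. Infected erythrocytes were cultured with compound 72 h; artemisinin (0.29 uM) and DMSO wells defined the normalization range.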

N140 = assay: as above; details: P. falciparum in erythrocytes, SYBR Green DNA, 72 h; series mostly up to 28.7 µM
In short: as §3

P93_24 = assay: as above; details: P. falciparum in erythrocytes, SYBR Green DNA, 72 h; series mostly up to 28.7 µM
In short: as §3

P94_40 = assay: as above; details: P. falciparum in erythrocytes, SYBR Green DNA, 72 h; series mostly up to 28.7 µM
In short: as §3

PAD = assay: as above; details: P. falciparum in erythrocytes, SYBR Green DNA, 72 h; series mostly up to 28.7 µM
In short: as §3

PC15 = assay: as above; details: P. falciparum in erythrocytes, SYBR Green DNA, 72 h; series mostly up to 28.7 µM
In short: as §3

PC26 = assay: as above; details: P. falciparum in erythrocytes, SYBR Green DNA, 72 h; series mostly up to 28.7 µM
In short: as §3

PC49 = assay: as above; details: P. falciparum in erythrocytes, SYBR Green DNA, 72 h; series mostly up to 28.7 µM
In short: as §3

SC27B = assay: as above; details: P. falciparum in erythrocytes, SYBR Green DNA, 72 h; series mostly up to 28.7 µM
In short: as §3

TAB109 = assay: as above; details: P. falciparum in erythrocytes, SYBR Green DNA, 72 h; series mostly up to 28.7 µM
In short: as §3

TAB113 = assay: as above; details: P. falciparum in erythrocytes, SYBR Green DNA, 72 h; series mostly up to 28.7 µM
In short: as §3

TAB165 = assay: as above; details: P. falciparum in erythrocytes, SYBR Green DNA, 72 h; series mostly up to 28.7 µM
In short: as §3

W2 = assay: as above; details: P. falciparum in erythrocytes, SYBR Green DNA, 72 h; series mostly up to 28.7 µM
In short: as §3

HEK293T = assay: qHTS assay to identify novel small-molecules to repurpose for Merkel cell carcinoma treatment (AID 1296009); details: MCC and control cell lines, CellTiter-Glo viability, 72 h; at 44.8 µM (top of the series) unless noted
In short: as §2
Further: nearly all actives have a fitted effect of over 60% in size.

In the case of `Oc1ccc(-c2nc(-c3ccc(F)cc3)c(-c3ccncc3)[nH]2)cc1`, the max response (CRL-7250) is reported as -11.9%, the Potency (HEK293) is reported as 11.8 µM (active) and the max response (HaCat [1]) is reported as -6.19%. For the same molecule, the outcome (KB-3-1) was “inactive” and the outcome (NIH3T3) was “inactive”.

In the case of `Cc1ccc(Nc2nccc(N(C)c3ccc4c(C)n(C)nc4c3)n2)cc1S(N)(=O)=O`, the Potency (CRL-7250) is reported as 6.51 µM (active), the Potency (HEK293) is reported as 11.8 µM (active) and the max response (HaCat [1]) is reported as -13.5% and -50.9%. The outcome (HaCat [1]) was “inactive”, the max response (KB-3-1) was -14.3% and -5.07% and -20.5% and the Potency (NIH3T3) was 7.43 µM (active) and 7.31 µM (active). For the same molecule, the outcome (HACAT [2]) was “inactive”.

In the case of `COC(=O)C1=C(C)NC(C)=C(C(=O)OC(C)C)C1c1cccc2nonc12` (centres undefined), the max response (CRL-7250) is reported as -24.3%, the max response (HEK293) is reported as -10.7% and the max response (HaCat [1]) is reported as -5.13% and 3.88%. The max response (KB-3-1) was 5.12% and -6.21% and the max response (NIH3T3) was 1.63%.

For `S=c1nc[nH]c2nc[nH]c12`, the max response (CRL-7250) was -19.8%, the Potency (HEK293) was 6.68 µM (active) and 13.2 µM (active) and the Potency (HaCat [1]) was 14.8 µM (active). The Potency (KB-3-1) was 7.43 µM (active) and the Potency (NIH3T3) was 1.88 µM (active) and 4.69 µM (active).

`O=C(NCCO[N+](=O)[O-])c1cccnc1` was tested, and the Potency (JCK) was “inactive”, the Potency (N140) was “inactive” and the Potency (P93_24) was “inactive”. For the same molecule, the Potency (P94_40) was “inactive”, the Potency (PAD) was “inactive” and the Potency (PC15) was “inactive”. The Potency (PC26) was “inactive”, the Potency (PC49) was “inactive” and the Potency (SC27B) was “inactive”. The Potency (TAB109) was “inactive”, the Potency (TAB113) was “inactive” and the Potency (TAB165) was “inactive”. For the same molecule, the Potency (W2) was “inactive”, the max response (CRL-7250) was -0.661% and -5.95% and the outcome (HEK293) was “inactive”. The max response (HaCat [1]) was 4.19%, the outcome (HaCat [1]) was “inactive” and the outcome (KB-3-1) was “inactive”. For the same molecule, the outcome (NIH3T3) was “inactive”, the outcome (HACAT [2]) was “inactive” and the outcome (HEK293T) was “inactive”.

In the case of `Nc1ccn([C@@H]2O[C@H](CO)[C@@H](O)C2O)c(=O)n1` (some centres undefined), the Potency (JCK) is reported as “inactive”, the Potency (N140) is reported as “inactive” and the Potency (P93_24) is reported as “inactive”. For the same molecule, the Potency (P94_40) was “inactive”, the Potency (PAD) was “inactive” and the Potency (PC15) was “inactive”. For the same molecule, the Potency (PC49) was “inactive”, the Potency (SC27B) was “inactive” and the Potency (TAB109) was “inactive”. The Potency (TAB113) was “inactive”, the Potency (TAB165) was “inactive” and the outcome (CRL-7250) was “inactive”. The outcome (HEK293) was “inactive”, the outcome (HaCat [1]) was “inactive” and the max response (KB-3-1) was 21.2%. For the same molecule, the outcome (KB-3-1) was “inactive”, the outcome (NIH3T3) was “inactive” and the outcome (HACAT [2]) was “inactive”. For the same molecule, the outcome (HEK293T) was “inactive”.

`COC(=O)C1=C(C)NC(C)=C(C(=O)OCCCN2CCC(c3ccccc3)(c3ccccc3)CC2)C1c1cccc([N+](=O)[O-])c1` (centres undefined) was tested, and the Potency (N140) was 5.01 µM (active), the Potency (P93_24) was 3.98 µM (active) and the Potency (P94_40) was 4.47 µM (active). The Potency (PAD) was 10 µM (active), the Potency (PC15) was 11.2 µM (active) and the Potency (PC26) was 6.01 µM (active). The Potency (SC27B) was 3.55 µM (active), the Potency (TAB109) was 5.01 µM (active) and the Potency (TAB113) was 2.51 µM (active). The Potency (TAB165) was 2.82 µM (active), the Potency (W2) was 3.38 µM (active) and the max response (CRL-7250) was -3.52%. For the same molecule, the Potency (HEK293) was 8.41 µM (active), the max response (HEK293) was -0.0015% and the outcome (HaCat [1]) was “inactive”. The max response (KB-3-1) was 0.505%, the outcome (NIH3T3) was “inactive” and the outcome (HACAT [2]) was “inactive”.

With `CCN(CC)CCOc1ccc(Nc2ncc3cc(-c4c(Cl)cccc4Cl)c(=O)n(C)c3n2)cc1` the Potency (CRL-7250) was 0.0166 µM (active), the Potency (HEK293) was 0.209 µM (active) and the Potency (HaCat [1]) was 0.264 µM (active). The Potency (KB-3-1) was 0.296 µM (active) and the Potency (NIH3T3) was 74.3 nM (active).

`O=C(O)c1cccnc1Nc1cccc(C(F)(F)F)c1` was tested, and the Potency (JCK) was “inactive”, the Potency (N140) was “inactive” and the Potency (P93_24) was “inactive”. For the same molecule, the Potency (P94_40) was “inactive”, the Potency (PAD) was “inactive” and the Potency (PC15) was “inactive”. The Potency (PC26) was “inactive”, the Potency (PC49) was “inactive” and the Potency (SC27B) was “inactive”. For the same molecule, the Potency (TAB109) was “inactive”, the Potency (TAB113) was “inactive” and the Potency (TAB165) was “inactive”. For the same molecule, the Potency (W2) was “inactive”, the max response (CRL-7250) was -6.42% and -10.2% and the max response (HEK293) was -4.95%. For the same molecule, the max response (HaCat [1]) was 1.64%, the outcome (HaCat [1]) was “inactive” and the max response (KB-3-1) was 5.86% and -3.77%. For the same molecule, the max response (NIH3T3) was -31.9%, the outcome (NIH3T3) was “inactive” and the outcome (HACAT [2]) was “inactive”.

`NC(=O)Cc1cccc(C(=O)c2ccccc2)c1N` was tested, and the max response (CRL-7250) was -2.24% and -8.84%, the max response (HEK293) was -0.043% and -1.4% and the max response (HaCat [1]) was -6.4%. For the same molecule, the outcome (HaCat [1]) was “inactive”, the max response (KB-3-1) was -8.75% and the max response (NIH3T3) was 1.53% and -19%. The outcome (HACAT [2]) was “inactive”.

With `c1cnc2cc3c(cc2n1)C1CNCC3C1` the max response (CRL-7250) was -23.9% and -2.72%, the max response (HEK293) was -2.74% and -10.4% and the max response (HaCat [1]) was 2.53%. The outcome (HaCat [1]) was “inactive”, the max response (KB-3-1) was 3.64% and -1.73% and the outcome (KB-3-1) was “inactive”. The max response (NIH3T3) was 4.61%, the outcome (NIH3T3) was “inactive” and the outcome (HACAT [2]) was “inactive”.

With `Cc1ccc(C(=O)c2cc(O)c(O)c([N+](=O)[O-])c2)cc1` the max response (CRL-7250) was -7.14%, the outcome (HEK293) was “inactive” and the max response (HaCat [1]) was -18.7%. The outcome (HaCat [1]) was “inactive”, the max response (NIH3T3) was 1.41% and the outcome (HACAT [2]) was “inactive”. For the same molecule, the outcome (HEK293T) was “inactive”.

In the case of `CC1(C)NC(=O)N(c2ccc([N+](=O)[O-])c(C(F)(F)F)c2)C1=O`, the Potency (JCK) is reported as “inactive”, the Potency (N140) is reported as “inactive” and the Potency (P93_24) is reported as “inactive”. For the same molecule, the Potency (P94_40) was “inactive”, the Potency (PAD) was “inactive” and the Potency (PC15) was “inactive”. For the same molecule, the Potency (PC26) was “inactive”, the Potency (PC49) was “inactive” and the Potency (SC27B) was “inactive”. The Potency (TAB109) was “inactive”, the Potency (TAB113) was “inactive” and the Potency (TAB165) was “inactive”. For the same molecule, the Potency (W2) was “inactive”, the max response (CRL-7250) was -12.3% and the max response (HEK293) was -29%. The max response (HaCat [1]) was -0.412%, the outcome (HaCat [1]) was “inactive” and the max response (KB-3-1) was 2.37% and -24.9%. The max response (NIH3T3) was -6.23% and -0.388% and the outcome (HACAT [2]) was “inactive”.
